Measurements: ChEMBL document CHEMBL3988442, “University of Dundee, Small-Polar-MMV Screening Library” (2021)
For some of these results: Results with a measured potency or affinity are listed apart.

Tests used:
Parameters in all cases: scale not given: direction of the effect not stated beside the values
[1] = molecular target: Protein translocase subunit SecA (Escherichia coli (strain K12)) (UniProt P10408); experiment: Assay to Identify E. coli SecA ATPase Inhibitors; type: functional; settings: 30 µM
[2] = molecular target: T1, Ubiquitin-activating enzyme e1, putative (Leishmania donovani (strain BPK282A1)) (UniProt E9BSI1); experiment: Leishmania donovani Ubiquitin Activating Enzyme (LdE1); type: functional; settings: 30 µM
T1 sequence (whole entry): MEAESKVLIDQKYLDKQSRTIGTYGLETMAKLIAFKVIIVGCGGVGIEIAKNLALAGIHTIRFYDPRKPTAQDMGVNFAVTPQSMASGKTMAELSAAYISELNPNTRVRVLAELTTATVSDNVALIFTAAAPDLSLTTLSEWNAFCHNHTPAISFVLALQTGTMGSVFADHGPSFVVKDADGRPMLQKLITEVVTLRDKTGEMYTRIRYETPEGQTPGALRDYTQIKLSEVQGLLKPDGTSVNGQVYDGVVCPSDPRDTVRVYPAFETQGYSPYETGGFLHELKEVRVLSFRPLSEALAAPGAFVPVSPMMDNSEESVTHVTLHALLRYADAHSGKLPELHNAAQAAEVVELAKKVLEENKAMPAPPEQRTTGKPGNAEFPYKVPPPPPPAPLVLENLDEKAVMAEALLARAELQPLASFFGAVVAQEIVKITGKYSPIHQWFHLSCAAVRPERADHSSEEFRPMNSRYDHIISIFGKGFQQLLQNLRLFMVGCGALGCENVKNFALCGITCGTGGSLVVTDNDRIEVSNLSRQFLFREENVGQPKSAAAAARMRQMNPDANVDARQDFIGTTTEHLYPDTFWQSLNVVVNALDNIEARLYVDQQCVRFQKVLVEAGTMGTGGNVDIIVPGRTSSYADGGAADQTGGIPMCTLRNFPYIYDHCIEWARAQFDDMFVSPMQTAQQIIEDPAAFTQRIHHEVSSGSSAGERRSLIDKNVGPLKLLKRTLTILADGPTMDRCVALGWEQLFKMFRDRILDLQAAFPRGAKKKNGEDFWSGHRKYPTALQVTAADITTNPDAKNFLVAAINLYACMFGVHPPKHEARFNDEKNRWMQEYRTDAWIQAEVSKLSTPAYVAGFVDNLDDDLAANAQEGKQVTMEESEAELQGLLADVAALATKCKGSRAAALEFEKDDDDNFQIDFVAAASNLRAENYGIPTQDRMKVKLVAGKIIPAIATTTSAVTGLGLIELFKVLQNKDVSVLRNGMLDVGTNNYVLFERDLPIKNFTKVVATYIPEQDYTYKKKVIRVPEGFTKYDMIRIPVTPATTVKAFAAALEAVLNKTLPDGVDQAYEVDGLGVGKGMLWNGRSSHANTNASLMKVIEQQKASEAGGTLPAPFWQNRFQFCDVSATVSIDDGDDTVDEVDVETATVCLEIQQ

[3] = molecular target: AMP-activated protein kinase, AMPK (Homo sapiens) (UniProt P54646+O43741+P54619+Q9UGJ0+Q9Y478+Q13131+Q9UGI9); experiment: AMP-dependent Kinase enzyme assay. An in vitro enzyme assay that detects ADP turnover that is directly proportional to AMPK activity. This uses naive AMPK that is activated during the assay with MK-8722; type: functional; settings: 30 µM
[4] = molecular target: Sialic acid-binding Ig-like lectin 9 (Homo sapiens) (UniProt Q9Y336); experiment: Hs-Siglec9 ALPHAscreen SOP 20170721; settings: 10 µM
Trypanosoma cruzi = experiment: Trypanosoma cruzi phosphomannomutase and mannose-1-phosphate guanylyltransferase assay; type: functional; settings: 10 µM
[5] = molecular target: T2, Arginase-2, mitochondrial (Homo sapiens) (UniProt P78540); experiment: in vitro enzyme assay to detect the production of urea directly proportional to the activity of Arginase II; type: functional; settings: 33.3 µM; further: in the data most compounds retested in dose-response had high values
T2 sequence (whole entry): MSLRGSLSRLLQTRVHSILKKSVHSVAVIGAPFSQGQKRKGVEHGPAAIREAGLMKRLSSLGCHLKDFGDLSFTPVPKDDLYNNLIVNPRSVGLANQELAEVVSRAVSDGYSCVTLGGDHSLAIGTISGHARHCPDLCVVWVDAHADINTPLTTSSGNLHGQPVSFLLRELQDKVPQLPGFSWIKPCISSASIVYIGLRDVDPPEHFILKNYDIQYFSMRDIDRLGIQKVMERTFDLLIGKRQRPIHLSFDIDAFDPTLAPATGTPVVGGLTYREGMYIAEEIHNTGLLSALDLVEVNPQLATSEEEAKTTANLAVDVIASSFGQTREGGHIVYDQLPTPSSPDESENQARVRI

[6] = molecular target: T3, Proteasome subunit beta (Trypanosoma cruzi) (UniProt O96673); experiment: Trypanosoma cruzi proteasome chymotrypsin-like activity (TcProtChymo) assay.; further: in the data most compounds retested in dose-response had high values; type: functional; settings: 9.37 µM
T3 sequence (whole entry): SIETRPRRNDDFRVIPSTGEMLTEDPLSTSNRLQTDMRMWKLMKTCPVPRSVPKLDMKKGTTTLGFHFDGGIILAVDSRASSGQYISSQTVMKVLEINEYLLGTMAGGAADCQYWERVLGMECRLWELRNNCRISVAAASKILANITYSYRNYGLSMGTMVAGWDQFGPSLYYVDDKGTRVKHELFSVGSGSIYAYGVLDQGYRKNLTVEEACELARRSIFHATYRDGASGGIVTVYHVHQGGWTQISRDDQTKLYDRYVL

Homo sapiens = species on record: Homo sapiens; experiment: To identify inhibition of the IFN signalling (Jak-Stat) pathway via expression of an eGFP reporter gene under the control of an IFN-stimulated response element (ISRE) containing MxA promoter.; type: functional; settings: 30 µM
[7] = molecular target: T4, Tyrosyl-tRNA synthetase, putative (Trypanosoma cruzi (strain CL Brener)) (UniProt Q4DSP6); experiment: Trypanosoma cruzi tyrosyl tRNA synthetase (TcYRS) _High Tyrosine SOP; type: functional; settings: 30 µM; further: in the data most compounds retested in dose-response had high values
T4 sequence (whole entry): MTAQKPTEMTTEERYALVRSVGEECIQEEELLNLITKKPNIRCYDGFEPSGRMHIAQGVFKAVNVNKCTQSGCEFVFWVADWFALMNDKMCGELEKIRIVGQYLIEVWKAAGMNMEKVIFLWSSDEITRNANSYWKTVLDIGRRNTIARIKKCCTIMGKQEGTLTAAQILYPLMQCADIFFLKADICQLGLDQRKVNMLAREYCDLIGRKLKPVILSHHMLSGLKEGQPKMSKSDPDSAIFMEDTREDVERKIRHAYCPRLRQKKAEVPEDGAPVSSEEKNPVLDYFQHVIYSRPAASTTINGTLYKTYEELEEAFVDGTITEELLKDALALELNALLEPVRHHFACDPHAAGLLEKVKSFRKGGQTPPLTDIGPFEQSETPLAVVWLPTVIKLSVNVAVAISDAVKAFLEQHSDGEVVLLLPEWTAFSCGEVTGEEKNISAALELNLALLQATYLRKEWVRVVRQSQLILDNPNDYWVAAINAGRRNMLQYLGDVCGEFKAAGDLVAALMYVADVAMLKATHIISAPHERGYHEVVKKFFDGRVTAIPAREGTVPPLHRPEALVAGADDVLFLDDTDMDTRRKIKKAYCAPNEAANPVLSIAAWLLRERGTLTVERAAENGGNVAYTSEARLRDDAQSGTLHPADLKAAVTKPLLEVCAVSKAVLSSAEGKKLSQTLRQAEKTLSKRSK

[8] = molecular target: T4, Tyrosyl-tRNA synthetase, putative (Trypanosoma cruzi (strain CL Brener)); experiment: Trypanosoma cruzi tyrosyl tRNA synthetase (TcYRS) SOP; type: functional; settings: 30 µM
[9] = molecular target: Chromo domain-containing protein 1 (Saccharomyces cerevisiae (strain ATCC 204508 / S288c) (Baker's yeast)) (UniProt P32657); experiment: ScCHD-1 Enzyme Inhibition Assay; type: functional; settings: 30 µM; further: in the data most compounds retested in dose-response had high values
Chromo domain-containing protein 1 (Saccharomyces cerevisiae (strain ATCC 204508 / S288c) (Baker's yeast)), sequence (P32657 whole entry, the tested form may be a part): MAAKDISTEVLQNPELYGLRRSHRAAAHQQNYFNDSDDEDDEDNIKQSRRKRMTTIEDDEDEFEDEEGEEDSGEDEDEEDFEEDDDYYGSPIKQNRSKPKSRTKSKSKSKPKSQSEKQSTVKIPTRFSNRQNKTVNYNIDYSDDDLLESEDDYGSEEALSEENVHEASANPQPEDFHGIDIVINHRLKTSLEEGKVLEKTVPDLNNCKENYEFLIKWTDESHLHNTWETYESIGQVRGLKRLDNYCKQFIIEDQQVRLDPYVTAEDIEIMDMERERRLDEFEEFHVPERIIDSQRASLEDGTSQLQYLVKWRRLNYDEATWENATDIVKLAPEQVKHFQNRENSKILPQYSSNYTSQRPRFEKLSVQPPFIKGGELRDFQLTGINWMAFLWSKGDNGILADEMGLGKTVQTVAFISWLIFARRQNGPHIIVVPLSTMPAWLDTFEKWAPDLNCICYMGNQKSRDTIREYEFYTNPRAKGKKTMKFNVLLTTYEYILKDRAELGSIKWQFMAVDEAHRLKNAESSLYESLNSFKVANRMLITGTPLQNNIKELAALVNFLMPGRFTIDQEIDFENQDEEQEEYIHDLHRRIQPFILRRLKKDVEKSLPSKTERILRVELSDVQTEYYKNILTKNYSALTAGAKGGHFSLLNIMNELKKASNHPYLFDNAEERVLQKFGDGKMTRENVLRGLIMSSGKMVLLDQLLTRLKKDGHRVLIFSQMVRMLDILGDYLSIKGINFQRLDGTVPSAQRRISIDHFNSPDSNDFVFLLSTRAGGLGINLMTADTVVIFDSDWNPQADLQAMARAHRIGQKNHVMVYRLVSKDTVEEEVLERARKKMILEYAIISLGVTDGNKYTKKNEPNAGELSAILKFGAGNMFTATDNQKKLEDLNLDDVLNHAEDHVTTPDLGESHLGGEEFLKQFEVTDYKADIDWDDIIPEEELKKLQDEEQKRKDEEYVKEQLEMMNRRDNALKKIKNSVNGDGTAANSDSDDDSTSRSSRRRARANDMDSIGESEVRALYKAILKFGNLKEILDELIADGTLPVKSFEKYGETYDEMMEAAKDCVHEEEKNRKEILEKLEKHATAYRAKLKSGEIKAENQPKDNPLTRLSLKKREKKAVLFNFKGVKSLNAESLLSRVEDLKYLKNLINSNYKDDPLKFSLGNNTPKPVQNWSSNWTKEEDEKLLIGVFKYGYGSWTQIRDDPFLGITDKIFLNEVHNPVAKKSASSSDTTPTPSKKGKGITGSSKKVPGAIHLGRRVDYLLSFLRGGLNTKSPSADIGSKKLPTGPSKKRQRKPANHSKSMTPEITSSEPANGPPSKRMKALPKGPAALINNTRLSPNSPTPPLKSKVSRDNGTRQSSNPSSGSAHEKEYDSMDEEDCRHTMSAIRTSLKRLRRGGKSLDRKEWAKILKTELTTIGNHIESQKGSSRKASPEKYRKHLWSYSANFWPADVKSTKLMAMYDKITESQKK

Sialic acid-binding Ig-like lectin 9 (Homo sapiens), sequence (Q9Y336 whole entry): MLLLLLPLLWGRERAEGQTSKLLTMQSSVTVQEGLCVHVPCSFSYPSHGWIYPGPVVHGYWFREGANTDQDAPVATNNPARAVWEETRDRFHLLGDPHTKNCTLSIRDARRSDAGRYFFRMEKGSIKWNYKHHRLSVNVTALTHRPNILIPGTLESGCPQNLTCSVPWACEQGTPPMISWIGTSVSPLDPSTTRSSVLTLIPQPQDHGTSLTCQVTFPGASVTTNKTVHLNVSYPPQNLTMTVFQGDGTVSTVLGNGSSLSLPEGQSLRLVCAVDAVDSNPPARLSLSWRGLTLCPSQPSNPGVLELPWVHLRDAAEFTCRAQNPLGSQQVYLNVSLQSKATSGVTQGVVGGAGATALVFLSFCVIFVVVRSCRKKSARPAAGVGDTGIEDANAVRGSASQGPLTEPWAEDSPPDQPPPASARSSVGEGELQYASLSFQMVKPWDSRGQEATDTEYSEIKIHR
Protein translocase subunit SecA (Escherichia coli (strain K12)), sequence (P10408 whole entry): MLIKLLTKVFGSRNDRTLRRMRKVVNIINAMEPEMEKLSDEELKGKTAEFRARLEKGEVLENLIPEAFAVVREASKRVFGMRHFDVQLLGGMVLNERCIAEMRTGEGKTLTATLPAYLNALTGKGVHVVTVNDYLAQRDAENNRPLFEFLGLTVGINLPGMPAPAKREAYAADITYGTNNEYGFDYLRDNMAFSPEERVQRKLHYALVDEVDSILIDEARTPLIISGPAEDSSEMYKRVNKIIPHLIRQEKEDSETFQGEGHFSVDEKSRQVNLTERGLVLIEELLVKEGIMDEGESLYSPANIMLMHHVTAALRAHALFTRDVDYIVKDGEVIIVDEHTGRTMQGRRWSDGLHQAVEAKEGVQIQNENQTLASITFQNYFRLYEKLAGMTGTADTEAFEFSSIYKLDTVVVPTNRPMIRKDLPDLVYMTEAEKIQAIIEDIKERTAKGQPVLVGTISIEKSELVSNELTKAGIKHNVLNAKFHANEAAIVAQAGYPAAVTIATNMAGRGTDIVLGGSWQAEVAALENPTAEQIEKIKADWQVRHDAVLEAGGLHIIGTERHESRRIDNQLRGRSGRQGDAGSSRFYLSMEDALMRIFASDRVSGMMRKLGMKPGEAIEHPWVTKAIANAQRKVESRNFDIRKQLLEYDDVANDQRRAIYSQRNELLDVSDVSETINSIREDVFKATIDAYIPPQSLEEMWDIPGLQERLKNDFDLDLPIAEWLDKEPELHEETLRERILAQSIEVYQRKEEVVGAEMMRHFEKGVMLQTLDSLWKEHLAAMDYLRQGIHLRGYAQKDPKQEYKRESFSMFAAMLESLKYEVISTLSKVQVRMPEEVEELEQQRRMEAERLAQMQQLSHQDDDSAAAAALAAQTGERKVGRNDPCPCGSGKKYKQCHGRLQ

| SMILES | Percent Effect [1] | Percent Effect [2] | Percent Effect [3] | Percent Effect [4] | Percent Effect (Trypanosoma cruzi) | Percent Effect [5] | Percent Effect [6] | Percent Effect (Homo sapiens) | Percent Effect [7] | Percent Effect [8] | Percent Effect [9] |
| --- | --- | --- | --- | --- | --- | --- | --- | --- | --- | --- | --- |
| O=C(CC1CC1)NCc1cn2c(n1)CN(C(=O)c1cccnc1)CC2 | -2.41% | 8% | 8.62% | 2.88% | -7.28% | 1.17% | 2.73% | 9.61% | 0% | 8.97% | 3.52% |
| O=C(NC1CC1)[C@H]1C[C@H]2OCC[C@H]2N(CC2CCOCC2)C1 | -7.27% | 0% | 1.56% | 2.95% | -3.28% | -51.1% | 7.18% | 3.71% | 5.21% | -2.5% | 319% |
| c1cc(-c2cnccn2)cc(-c2ccn(CCN3CCCC3)n2)c1 | -2.8% | -21.6% | 3.09% | 2.06% | -1.54% | -10.9% | 6.9% | 0.332% | 14.3% | 7.32% | -0.216% |
| CC1CCN(C(=O)CN(Cc2ccco2)C2CC2)CC1 | -1.66% | 2.6% | 6.73% | 0.322% | 6.95% | -1.47% | 7.84% | 3.81% | 1.91% | 7.06% | -5.98% |
| Cc1cc(CN(C)C(=O)NC(C)c2nncn2C)no1 (configuration not stated) | -1.93% | 15.3% | -8.88% | 15.4% | 2.43% | 35.8% | 22.6% | -0.22% | 3.16% | 10.3% | 72% |
| O=C([C@H]1COC[C@H]2CN(Cc3ccco3)C[C@H]21)N1CCCO1 | -7.92% | 18.7% | -1.75% | 0.139% | 4.63% | -47.9% | 4.62% | -0.652% | 6.25% | 15% | -6.91% |
| COc1ccccc1CC(=O)N1CCCC(n2nc(C)cc2C)C1 (configuration not stated) | 4.86% | 0% | 2.98% | -5.42% | -1.23% | 5.32% | 1.06% | 2.12% | -0.493% | -3.8% | -0.887% |
| CCc1noc(CNc2ccc(F)cc2OCC2CC2)n1 | 0.992% | 18.9% | -7.79% | 18.2% | -1.54% | 7.14% | 9.83% | 10.8% | 1.59% | 12.2% | -3.79% |
| Cc1cnn(C2CCCN(C(=O)C3=NN(C)C(=O)CC3)C2)c1 (configuration not stated) | -6.81% | 21.6% | -15.8% | 11.8% | 8.4% | 3.21% | 15.7% | 2.98% | 8.37% | 13.6% | -12.6% |
| CC(NC(=O)c1nc(=O)[nH][nH]1)c1ccc(OCC2CC2)c(F)c1 (configuration not stated) | -5.77% | 10.5% | -0.945% | -1.85% | 4.58% | -3.55% | 4.7% | 4.1% | 5.32% | 10.4% | -13.1% |
| O=C1CC(c2ccc(C(=O)O)cc2)c2ncn(-c3ccccc3)c2N1 (configuration not stated) | -4.54% | 9.33% | -172% | -2.38% | 0.786% | -8.63% | 19.2% | 2.29% | 9.52% | 7.69% | -7.97% |
| CSCC(CCO)NC(=O)Nc1cccc(Br)c1 (configuration not stated) | -3.42% | 2.74% | 8.84% | -3.56% | -3.53% | 3.18% | 17.2% | 6.61% | 0% | 2.5% | -2.08% |
| CCn1cc(C(=O)NCc2csc(Br)c2)cn1 | -4.42% | 3.8% | 6.27% | 4.51% | -2.97% | 3.23% | 7.72% | 13.6% | -1.04% | 7.59% | -2.95% |
| CCC1CN(c2nnc(C)c(C)c2C#N)CCO1 (configuration not stated) | -3.31% | 2.63% | -17.9% | -4.88% | 6.96% | 1.15% | 20.7% | 9.86% | 0.49% | 21.9% | -13.8% |
| CN1C(=O)CC(C(=O)O)C12CCN(Cc1ccc(F)cc1Cl)CC2 (configuration not stated) | -3.75% | 2.67% | -7.2% | 5.97% | 3.41% | -0.521% | 16% | 15.5% | 8.2% | 13.6% | -3.62% |
| CC(C)(C)OC(=O)N1CCCC[C@H]1C(=O)NCc1nccs1 | -0.685% | 0% | -2.33% | 5.11% | 5.18% | 16.6% | 0.944% | -20.1% | 4.3% | 8.64% | -4.5% |
| Cc1ccc(N2CCCC(NCc3cscn3)C2)nn1 (configuration not stated) | -1.67% | 13.5% | -43.1% | -1.8% | -1.04% | 18.4% | 11.3% | 3.87% | 12.3% | 23.5% | -5.79% |
